PubChem BioAssay (EPA / NIEHS)
Activity calls are given as the source filed them. The calls were made as follows: active = hit-call score of the fitted dose curve at least 0.9, where 1 is the maximum; inactive = score below 0.9.

What was measured:
[1] = ATG_ISRE_CIS: Attagene CIS-FACTORIAL HepG2 Assay for human Interferon Regulatory Factor 1 (IRF1) binding to an Interferon-Stimulated Response Element (ISRE) (AID 2282948); settings: HepG2 ISRE cis-reporter (Attagene), mRNA transcription readout; actives raise or lower the signal
Method in brief: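 Signal reflects induction or loss of ISRE-linked reporter mRNA in transiently transfected HepG2 cells after a 24 h treatment, detected by fluorescent RT-PCR fragments on capillary electrophoresis and normalised to DMSO.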

[2] = ATG_M_32_CIS: Attagene CIS-FACTORIAL HepG2 Assay for M32 Transcription Factor (Internal Marker) (AID 2282949); settings: HepG2 Attagene cis-factorial M32 reporter, mRNA; actives raise or lower the signal;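 also: background control marker of the multiplexed CIS panel rather than a real target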
Method in brief: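 HepG2 transfectants (cis-regulated reporter transcription units) dosed 24 h. Reporter mRNA by RT-PCR plus CE, analysed as gain or loss relative to DMSO.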

[3] = ATG_M_06_CIS: Attagene CIS-FACTORIAL HepG2 Assay for M06 Transcription Factor (Internal Marker) (AID 2282950); settings: HepG2 Attagene CIS-FACTORIAL M06 internal marker reporter; actives raise or lower the signal
Method in brief: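 One of many multiplexed endpoints: HepG2 reporter mRNA after 24 h dosing, detected by RT-PCR and capillary electrophoresis fluorescence; gain or loss of signal analysed against DMSO.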

[4] = biological target: Hypoxia-inducible factor 1-alpha (Homo sapiens) (UniProt Q16665); assay: ATG_HIF1a_CIS: Attagene CIS-FACTORIAL HepG2 Assay for human Hypoxia Inducible Factor 1 (HIF1A) (AID 2282951); settings: HepG2 Attagene cis-factorial HIF1a reporter transcription; actives raise or lower the signal
Method in brief: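 Activity is fitted in both directions relative to DMSO. Reporter transcripts are read by RT-PCR, fluorescent primer extension and capillary electrophoresis after 24 h chemical treatment. The cells are HepG2 carrying transiently transfected cis-element-driven reporter units responding to endogenous factors.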

[5] = biological target: Hepatocyte nuclear factor 6 (Homo sapiens) (UniProt Q9UBC0); assay: ATG_HNF6_CIS: Attagene CIS-FACTORIAL HepG2 Assay for human Hepatocyte Nuclear Factor 6 (HNF6) (AID 2282952); settings: HepG2 Attagene cis-factorial HNF6 reporter transcription; actives raise or lower the signal
Method in brief: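 Endogenous transcription factor activity in human HepG2 liver cells was captured through cis-regulated reporter constructs. After 24 h treatment, reporter mRNA was measured by RT-PCR with capillary electrophoresis, and activity was fitted in both directions relative to DMSO.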

[6] = biological target: Heat shock factor protein 1 (Homo sapiens) (UniProt Q00613); assay: ATG_HSE_CIS: Attagene CIS-FACTORIAL HepG2 Assay for human Heat Shock Transcription Factor 1 (HSE) (AID 2282953); settings: HepG2 HSE cis-reporter, Attagene RNA transcription; actives raise or lower the signal
Method in brief: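 Using HepG2 with transfected cis-driven reporter constructs, compound effects on endogenous factor activity are scored as reporter mRNA change at 24 h. Detection: RT-PCR, HpaI digestion, capillary electrophoresis; bidirectional fitting to DMSO.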

[7] = ATG_MRE_CIS: Attagene CIS-FACTORIAL HepG2 Assay for human Metal Responsive Element (MRE) (AID 2282954); settings: HepG2 MRE cis-reporter transcription, Attagene multiplex; actives raise or lower the signal
Method in brief: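 Cells were transfected with cis-promoter reporter transcription units, then dosed for 24 h. RNA was reverse-transcribed, amplified, fluorescently labelled and resolved by capillary electrophoresis, and activity was fitted in both directions relative to DMSO.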

[8] = ATG_PBREM_CIS: Attagene CIS-FACTORIAL HepG2 Assay for human Phenobarbital-responsive Enhancer Module (PBREM) (AID 2282955); settings: HepG2 PBREM cis-reporter, Attagene multiplexed transcription; actives raise or lower the signal
Method in brief: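 Endogenous transcription factor activity was read from reporter transcripts in transiently transfected human HepG2 liver cells after 24 h dosing. RT-PCR products were fluorescently labelled, HpaI-cut and sized by capillary electrophoresis; activity fitted bidirectionally against DMSO baseline.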

[9] = biological target: Paired box protein Pax-6 (Homo sapiens) (UniProt P26367); assay: ATG_Pax6_CIS: Attagene CIS-FACTORIAL HepG2 Assay for human Paired Box 6 (PAX6) (AID 2282956); settings: HepG2 CIS-FACTORIAL PAX6 reporter transcription, RNA readout; actives raise or lower the signal
Method in brief: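 Values derive from bidirectional curve fitting of reporter mRNA signal relative to DMSO. HepG2 cells bearing transfected cis-regulated MRTUs were exposed for 24 h; transcripts were read by RT-PCR and capillary electrophoresis.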

[10] = ATG_PXRE_CIS: Attagene CIS-FACTORIAL HepG2 Assay for human Pregnane X Receptor Element (PXRE) (AID 2282957); settings: HepG2 Attagene CIS-FACTORIAL PXRE reporter, mRNA; actives raise or lower the signal
Method in brief: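 Endogenous transcription factor activity in HepG2 was gauged through induction of reporter mRNA driven by a cis-regulating promoter element, sampled 24 h post-treatment. Activity was fitted in both directions against DMSO negative control.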

[11] = ATG_PPRE_CIS: Attagene CIS-FACTORIAL HepG2 Assay for human Peroxisome Proliferator-activated Response Element (PPRE) (AID 2282958); settings: HepG2 PPRE cis-element reporter, Attagene transcription factor profiling; actives raise or lower the signal
Method in brief: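 Endogenous PPRE-driven transcription is measured in HepG2 cells carrying transfected multi-reporter constructs. Reporter transcripts are quantified by RT-PCR, HpaI digestion and capillary electrophoresis 24 h after dosing. DMSO baseline, bidirectional fit.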

[12] = ATG_RORE_CIS: Attagene CIS-FACTORIAL HepG2 Assay for human RAR-related Orphan Receptor Element (RORE) (AID 2282959); settings: HepG2 Attagene cis-factorial RORE reporter, mRNA; actives raise or lower the signal
Method in brief: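 RORE reporter transcripts reflecting endogenous factor activity were read after 24 h compound exposure of transfected HepG2 cells, using reverse transcription, PCR, fluorescent labelling and capillary electrophoresis sizing. Gain or loss fitted against DMSO.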

[13] = ATG_Sox_CIS: Attagene CIS-FACTORIAL HepG2 Assay for human SRY-box transcription factor (SOX) (AID 2282960); settings: HepG2 Attagene cis-factorial SOX reporter, mRNA; actives raise or lower the signal
Method in brief: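 Reporter transcripts, measured by RT-PCR and capillary electrophoresis of labelled fragments, report endogenous SOX transcription factor activity. Transiently transfected human HepG2 cells receive chemical for 24 h; changes in either direction are fitted relative to DMSO.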

[14] = biological target: Transcription factor Sp1 (Homo sapiens) (UniProt P08047); assay: ATG_Sp1_CIS: Attagene CIS-FACTORIAL HepG2 Assay for human Specificity Protein 1 (Sp1) (AID 2282961); settings: HepG2 Sp1 cis-reporter transcription, actives raise or lower the signal
Method in brief: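 Read-out is reporter transcript level, measured by RT-PCR and fluorescent capillary electrophoresis after 24 h chemical treatment. System: transiently transfected HepG2 cells reporting endogenous transcription factor activity; gain or loss fitted against DMSO baseline.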

[15] = ATG_SREBP_CIS: Attagene CIS-FACTORIAL HepG2 Assay for human Sterol Regulatory Element Binding (SREBP) (AID 2282962); settings: HepG2 Attagene cis-factorial SREBP reporter, mRNA; actives raise or lower the signal
Method in brief: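 Values derive from bidirectional curve fitting with DMSO as baseline. The underlying measurement is reporter mRNA from cis-element-regulated units in transiently transfected HepG2, quantified by RT-PCR and capillary electrophoresis after 24 h exposure.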

[16] = biological target: Signal transducer and activator of transcription 3 (Homo sapiens) (UniProt P40763); assay: ATG_STAT3_CIS: Attagene CIS-FACTORIAL HepG2 Assay for human Signal Transducer and Activator of Transcription 3 (STAT3) (AID 2282963); settings: HepG2, Attagene cis-factorial STAT3 reporter transcription; actives raise or lower the signal
Method in brief: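 HepG2, MRTU-transfected, 24 h dosing. RNA → RT → PCR → FAM label → HpaI → CE. Bidirectional fit vs DMSO.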

[17] = ATG_TA_CIS: Attagene CIS-FACTORIAL HepG2 Assay for human TA Basal Promoter (AID 2282964); settings: HepG2 Attagene CIS-factorial TA basal promoter reporter; actives raise or lower the signal
Method in brief: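 Transient MRTU transfection of HepG2 preceded 24 h compound exposure. Reporter mRNA levels were then read by RT-PCR with capillary electrophoresis, and this background-control endpoint was fitted bidirectionally to DMSO.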

[18] = ATG_TCF_b_cat_CIS: Attagene CIS-FACTORIAL HepG2 Assay for human T-Cell-Factor with beta-catenin (TCF/b-cat) (AID 2282965); settings: HepG2 TCF/beta-catenin cis-reporter transcription, actives raise or lower the signal
Method in brief: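 Using capillary electrophoresis as the read-out, labelled reporter cDNA fragments from transiently transfected HepG2 were sized and quantified. Exposure lasted 24 hours; activity in either direction was referenced to DMSO.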

Measured: AC50

Heat shock factor protein 1 (Homo sapiens), sequence (Q00613 whole entry, looked up): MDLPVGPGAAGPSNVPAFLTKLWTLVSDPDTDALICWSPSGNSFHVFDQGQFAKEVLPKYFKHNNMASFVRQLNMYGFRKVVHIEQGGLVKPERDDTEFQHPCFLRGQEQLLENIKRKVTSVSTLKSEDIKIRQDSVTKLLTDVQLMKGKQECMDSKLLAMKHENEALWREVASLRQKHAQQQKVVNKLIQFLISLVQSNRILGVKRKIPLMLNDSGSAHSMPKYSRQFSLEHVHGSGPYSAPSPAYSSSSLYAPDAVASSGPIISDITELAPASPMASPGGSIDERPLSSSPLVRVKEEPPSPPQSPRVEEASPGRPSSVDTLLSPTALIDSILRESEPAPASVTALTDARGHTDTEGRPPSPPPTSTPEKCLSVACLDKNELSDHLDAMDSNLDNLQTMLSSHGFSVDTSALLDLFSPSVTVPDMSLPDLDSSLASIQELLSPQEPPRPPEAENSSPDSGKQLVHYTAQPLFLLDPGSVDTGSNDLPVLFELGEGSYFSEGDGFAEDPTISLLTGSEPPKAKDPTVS
Transcription factor Sp1 (Homo sapiens), sequence (P08047 whole entry, looked up): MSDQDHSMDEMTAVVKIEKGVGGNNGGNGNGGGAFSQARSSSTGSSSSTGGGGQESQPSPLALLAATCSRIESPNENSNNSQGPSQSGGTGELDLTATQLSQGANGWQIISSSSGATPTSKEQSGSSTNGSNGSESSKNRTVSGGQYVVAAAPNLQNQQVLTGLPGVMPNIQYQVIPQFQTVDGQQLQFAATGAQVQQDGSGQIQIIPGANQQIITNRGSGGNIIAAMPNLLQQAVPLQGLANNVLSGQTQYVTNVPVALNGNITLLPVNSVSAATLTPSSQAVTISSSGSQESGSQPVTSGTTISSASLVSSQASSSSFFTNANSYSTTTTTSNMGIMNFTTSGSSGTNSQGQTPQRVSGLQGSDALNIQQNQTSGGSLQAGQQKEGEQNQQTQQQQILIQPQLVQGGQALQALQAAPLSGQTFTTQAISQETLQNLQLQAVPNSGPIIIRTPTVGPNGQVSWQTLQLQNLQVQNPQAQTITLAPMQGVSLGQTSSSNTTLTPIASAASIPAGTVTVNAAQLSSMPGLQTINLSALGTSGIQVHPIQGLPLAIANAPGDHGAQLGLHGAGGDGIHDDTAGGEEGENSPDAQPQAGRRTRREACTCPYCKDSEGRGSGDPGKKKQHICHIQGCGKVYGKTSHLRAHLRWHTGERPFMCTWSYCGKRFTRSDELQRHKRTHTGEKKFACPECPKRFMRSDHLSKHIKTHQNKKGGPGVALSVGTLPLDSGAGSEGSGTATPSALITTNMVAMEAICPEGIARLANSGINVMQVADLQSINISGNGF
Hepatocyte nuclear factor 6 (Homo sapiens), sequence (Q9UBC0 whole entry, looked up): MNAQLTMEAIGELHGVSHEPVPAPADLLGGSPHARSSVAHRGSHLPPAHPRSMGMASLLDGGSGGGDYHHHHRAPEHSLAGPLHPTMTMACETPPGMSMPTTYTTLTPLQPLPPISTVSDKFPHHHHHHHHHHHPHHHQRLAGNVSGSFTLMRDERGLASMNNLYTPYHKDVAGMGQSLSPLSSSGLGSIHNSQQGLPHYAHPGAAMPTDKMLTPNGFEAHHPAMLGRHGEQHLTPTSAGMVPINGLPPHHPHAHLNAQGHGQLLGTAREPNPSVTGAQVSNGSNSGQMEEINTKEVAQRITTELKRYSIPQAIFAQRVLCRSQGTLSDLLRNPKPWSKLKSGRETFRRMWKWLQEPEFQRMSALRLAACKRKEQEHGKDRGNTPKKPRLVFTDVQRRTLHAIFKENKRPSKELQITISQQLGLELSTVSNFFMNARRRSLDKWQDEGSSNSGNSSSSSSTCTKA
Paired box protein Pax-6 (Homo sapiens), sequence (P26367 whole entry, looked up): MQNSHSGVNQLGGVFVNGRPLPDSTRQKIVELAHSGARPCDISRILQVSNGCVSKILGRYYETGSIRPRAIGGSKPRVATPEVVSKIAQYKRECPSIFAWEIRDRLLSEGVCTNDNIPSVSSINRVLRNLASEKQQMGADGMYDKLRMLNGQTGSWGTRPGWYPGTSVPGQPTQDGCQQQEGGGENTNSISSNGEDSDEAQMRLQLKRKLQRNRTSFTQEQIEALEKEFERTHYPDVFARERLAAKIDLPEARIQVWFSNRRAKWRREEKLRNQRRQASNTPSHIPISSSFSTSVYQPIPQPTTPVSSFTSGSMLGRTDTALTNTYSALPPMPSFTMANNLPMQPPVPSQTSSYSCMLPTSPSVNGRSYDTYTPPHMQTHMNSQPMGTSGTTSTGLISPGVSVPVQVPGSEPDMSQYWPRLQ
Signal transducer and activator of transcription 3 (Homo sapiens), sequence (P40763 whole entry, looked up): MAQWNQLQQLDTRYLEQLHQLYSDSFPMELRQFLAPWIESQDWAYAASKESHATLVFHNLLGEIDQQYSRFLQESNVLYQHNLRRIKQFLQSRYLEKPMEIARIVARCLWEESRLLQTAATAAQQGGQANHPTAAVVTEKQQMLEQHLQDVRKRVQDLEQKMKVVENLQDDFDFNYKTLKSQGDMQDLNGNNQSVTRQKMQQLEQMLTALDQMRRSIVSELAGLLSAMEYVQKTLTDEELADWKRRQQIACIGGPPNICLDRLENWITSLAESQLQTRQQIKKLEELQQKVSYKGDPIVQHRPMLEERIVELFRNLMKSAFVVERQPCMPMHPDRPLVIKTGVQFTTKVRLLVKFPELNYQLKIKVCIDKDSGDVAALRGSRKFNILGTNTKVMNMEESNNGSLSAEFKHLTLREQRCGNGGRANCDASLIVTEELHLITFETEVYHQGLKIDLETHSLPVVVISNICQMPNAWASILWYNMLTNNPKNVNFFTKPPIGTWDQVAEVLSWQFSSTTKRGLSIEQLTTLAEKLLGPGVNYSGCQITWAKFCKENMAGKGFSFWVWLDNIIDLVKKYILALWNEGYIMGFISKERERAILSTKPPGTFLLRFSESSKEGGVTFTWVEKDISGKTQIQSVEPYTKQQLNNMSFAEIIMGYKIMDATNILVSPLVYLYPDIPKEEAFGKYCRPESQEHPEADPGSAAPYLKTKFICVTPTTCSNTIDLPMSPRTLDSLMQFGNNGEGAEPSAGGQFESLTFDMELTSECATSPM
Hypoxia-inducible factor 1-alpha (Homo sapiens), sequence (Q16665 whole entry, looked up): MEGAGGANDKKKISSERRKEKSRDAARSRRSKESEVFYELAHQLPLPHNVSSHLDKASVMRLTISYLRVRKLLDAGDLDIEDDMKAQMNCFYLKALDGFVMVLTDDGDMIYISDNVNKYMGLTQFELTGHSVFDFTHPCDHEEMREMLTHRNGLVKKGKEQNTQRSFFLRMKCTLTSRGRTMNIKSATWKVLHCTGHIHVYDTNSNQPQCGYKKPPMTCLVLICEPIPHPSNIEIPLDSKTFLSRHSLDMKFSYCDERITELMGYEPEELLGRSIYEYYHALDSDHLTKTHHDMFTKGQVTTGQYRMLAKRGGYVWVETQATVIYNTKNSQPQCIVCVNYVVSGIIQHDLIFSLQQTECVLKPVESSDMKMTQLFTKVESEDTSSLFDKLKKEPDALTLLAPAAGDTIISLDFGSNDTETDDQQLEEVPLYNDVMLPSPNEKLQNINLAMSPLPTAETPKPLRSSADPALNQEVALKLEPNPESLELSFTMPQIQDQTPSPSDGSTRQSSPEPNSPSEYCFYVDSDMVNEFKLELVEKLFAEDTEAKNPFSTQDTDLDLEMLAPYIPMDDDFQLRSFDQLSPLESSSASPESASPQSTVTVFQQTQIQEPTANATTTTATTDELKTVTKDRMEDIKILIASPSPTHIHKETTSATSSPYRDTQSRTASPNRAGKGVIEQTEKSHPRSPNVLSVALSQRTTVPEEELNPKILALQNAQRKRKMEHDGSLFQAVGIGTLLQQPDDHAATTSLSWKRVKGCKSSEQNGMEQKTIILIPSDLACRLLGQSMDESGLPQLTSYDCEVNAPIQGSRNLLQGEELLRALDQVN

COc1ccc(C=O)cc1
inactive: all assays above

CC(C)c1cccc(C(C)C)c1O
active: [10] 3.76 µM
not listed: [2] | [4]
inactive: all other assays above

COP(=S)(OC)Oc1ccc(Sc2ccc(OP(=S)(OC)OC)cc2)cc1
active: [4] 39.3 µM | [6] 27 µM | [7] 57.7 µM | [8] 8.08 µM | [9] 49.2 µM | [12] 37.2 µM
not listed: [2] | [10] | [18]
inactive: all other assays above

C[C@H]1CCCC(=O)CCC/C=C/c2cc(O)cc(O)c2C(=O)O1
active: [1] 16.8 µM | [6] 23.7 µM | [7] 33.1 µM | [8] 5.35 µM | [10] 0.665 µM
inactive: all other assays above

N#Cc1ccccn1
not listed: [6] | [10] | [11]
inactive: all other assays above

C=CCc1ccc(OC)cc1
active: [10] 26.6 µM
inactive: all other assays above

c1ccc(N=NNc2ccccc2)cc1
active: [6] 151 µM | [7] 100 µM | [9] 125 µM | [11] 21.7 µM | [13] 145 µM | [14] 153 µM | [15] 136 µM
not listed: [2] | [10]
inactive: all other assays above

ClCc1ccccn1
not listed: [2]
inactive: all other assays above

Cl/C=C/Cl
not listed: [8] | [11] | [18]
inactive: all other assays above

C1CCC(NC2CCCCC2)CC1
not listed: [2] | [10]
inactive: all other assays above

Cc1ccc(N)cc1Cl
not listed: [10] | [11]
inactive: all other assays above

CCC[CH2][Sn]([CH2]CCC)([CH2]CCC)[O]C(=O)c1ccccc1
active: [11] 0.0115 µM
not listed: [6] | [8] | [12]
inactive: all other assays above

O=[N+]([O-])c1ccc(O)c([N+](=O)[O-])c1
not listed: [11]
inactive: all other assays above

CC1CN1P(=O)(N1CC1C)N1CC1C (stereo not given)
not listed: [10] | [11]
inactive: all other assays above

O=P(O)(O)CN(CP(=O)(O)O)CP(=O)(O)O
not listed: [8]
inactive: all other assays above
